Laboratory results taken from the supplement of paper PMC10849652.
Of roughly 8,800 targets only a part is listed; those with a hit were picked by preference. About 0.5% of all pairs of compound and target were hits.

Legend:
Test in all cases: log2 fold change, soluble protein after heating vs DMSO (PISA); higher = thermal stabilisation; K562 lysate, 10 uM; active = over 0.2 and 3.5 SD of the protein, either way, in both replicates (recomputed)
nilotinib = compound: Cc1cn(-c2cc(NC(=O)c3ccc(C)c(Nc4nccc(-c5cccnc5)n4)c3)cc(C(F)(F)F)c2)cn1 [nilotinib]
Procedure, shortened: (§1)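 Values give the log-two fold change in thermal stability against solvent controls, from duplicates. Crude K562 extract at 1 mg/mL protein, made by dounce homogenisation in PBS pH 7.4 with 1 mM MgCl2, was treated with 10 μM compound for 30 min. After 3 min heating across 48°C-58°C, aliquots were pooled, adjusted to 0.5% NP-40 at 4°C and centrifuged at 21,000xg for 90 min. The supernatant was measured by TMTpro 16plex LC-MS/MS with channel sums equalised.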

[1] = compound: Cc1nc(Nc2n[nH]c3c2CN(C(=O)N[C@H](CN(C)C)c2ccccc2)C3(C)C)c2sccc2n1
Procedure, shortened: as §1

dasatinib = compound: Cc1nc(Nc2ncc(C(=O)Nc3c(C)cccc3Cl)s2)cc(N2CCN(CCO)CC2)n1 [dasatinib]
Procedure, shortened: as §1

[2] = compound: Cc1ncc(-c2ccnc(Nc3ccc(S(C)(=O)=O)cc3)n2)n1C(C)C
Procedure, shortened: as §1

[3] = compound: Cn1cc(-c2ccc3c(c2)CCN3C(=O)Cc2cccc(C(F)(F)F)c2)c2c(N)ncnc21
Procedure, shortened: as §1

quisinostat = compound: Cn1cc(CNCC2CCN(c3ncc(C(=O)NO)cn3)CC2)c2ccccc21 [quisinostat]
Procedure, shortened: as §1

tipifarnib = compound: Cn1cncc1[C@@](N)(c1ccc(Cl)cc1)c1ccc2c(c1)c(-c1cccc(Cl)c1)cc(=O)n2C [tipifarnib]
Procedure, shortened: as §1

[4] = compound: NC(=O)Nc1cc(-c2cccc(F)c2)sc1C(=O)N[C@H]1CCCNC1
Procedure, shortened: as §1

[5] = compound: NC(=O)c1cnc(N[C@@H]2CCCC[C@@H]2N)nc1Nc1cccc(-n2nccn2)c1
Procedure, shortened: as §1

[6] = compound: NC1(c2ccc(-c3nc4ccn5c(=O)[nH]nc5c4cc3-c3ccccc3)cc2)CCC1
Procedure, shortened: as §1

[7] = compound: NCC(=O)Nc1ccc(-n2nc(C(F)(F)F)cc2-c2ccc3c(ccc4ccccc43)c2)cc1
Procedure, shortened: as §1

vorinostat = compound: O=C(CCCCCCC(=O)Nc1ccccc1)NO [vorinostat]
Procedure, shortened: as §1

silmitasertib = compound: O=C(O)c1ccc2c(c1)nc(Nc1cccc(Cl)c1)c1ccncc12 [silmitasertib]
Procedure, shortened: as §1

[8] = compound: O=C1NC(=O)C(c2cnc3ccccn23)=C1c1cn2c3c(cc(F)cc13)CN(C(=O)N1CCCCC1)CC2
Procedure, shortened: as §1

entospletinib = compound: c1cn2cc(-c3ccc4cn[nH]c4c3)nc(Nc3ccc(N4CCOCC4)cc3)c2n1 [entospletinib]
Procedure, shortened: as §1

Measured: log2 fold change

HECTD3 (UniProt Q5T447)
UniProt Q5T447, sequence (Q5T447 whole entry, looked up): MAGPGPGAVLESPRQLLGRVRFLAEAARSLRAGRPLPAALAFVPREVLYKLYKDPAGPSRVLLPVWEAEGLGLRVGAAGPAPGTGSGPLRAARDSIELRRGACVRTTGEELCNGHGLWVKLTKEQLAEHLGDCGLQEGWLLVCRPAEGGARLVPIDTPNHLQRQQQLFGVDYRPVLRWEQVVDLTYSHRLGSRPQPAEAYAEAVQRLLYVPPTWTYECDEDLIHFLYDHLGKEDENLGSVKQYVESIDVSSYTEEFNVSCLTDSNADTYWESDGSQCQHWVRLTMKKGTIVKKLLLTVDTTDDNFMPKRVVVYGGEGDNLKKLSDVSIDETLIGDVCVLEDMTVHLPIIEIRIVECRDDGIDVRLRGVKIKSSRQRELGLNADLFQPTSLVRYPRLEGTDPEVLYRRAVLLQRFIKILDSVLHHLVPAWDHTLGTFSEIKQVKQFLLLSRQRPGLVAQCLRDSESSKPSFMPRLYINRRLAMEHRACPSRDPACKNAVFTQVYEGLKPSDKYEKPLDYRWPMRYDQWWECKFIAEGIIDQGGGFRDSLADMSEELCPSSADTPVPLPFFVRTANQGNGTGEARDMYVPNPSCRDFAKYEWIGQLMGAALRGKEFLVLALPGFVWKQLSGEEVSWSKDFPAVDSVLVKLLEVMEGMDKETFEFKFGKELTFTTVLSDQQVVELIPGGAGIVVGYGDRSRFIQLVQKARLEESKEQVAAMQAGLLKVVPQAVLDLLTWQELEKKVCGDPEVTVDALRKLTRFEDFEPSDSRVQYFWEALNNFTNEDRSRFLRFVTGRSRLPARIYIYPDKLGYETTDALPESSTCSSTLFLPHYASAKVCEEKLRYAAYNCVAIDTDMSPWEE
active: vorinostat -0.253
inactive: nilotinib -0.004 | [1] 0.041 | dasatinib -0.016 | [2] -0.012 | [3] 0.006 | quisinostat 0.026 | tipifarnib 0.059 | [4] 0.05 | [5] 0.003 | [6] 0.056 | [7] -0.015 | silmitasertib 0.109 | [8] -0.02 | entospletinib 0.022

GTF2I (UniProt P78347)
active: vorinostat -0.287
inactive: nilotinib 0.001 | [1] 0.002 | dasatinib -0.042 | [2] -0.011 | [3] 0.035 | quisinostat -0.006 | tipifarnib -0.008 | [4] 0.034 | [5] 0 | [6] -0.014 | [7] -0.001 | silmitasertib 0.091 | [8] -0.005 | entospletinib -0.017

ITPRIP (UniProt Q8IWB1)
inactive: dasatinib -0.017 | [3] 0.005 | [6] 0.06 | vorinostat -0.33 | silmitasertib 0.095

HMGN5 (UniProt Q5JSK9)
inactive: nilotinib -0.074 | [1] 0.062 | [2] -0.036 | tipifarnib 0.076 | [5] -0.035 | entospletinib -0.187

HNRNPL, A0A3B3ITJ4
inactive: [5] 0.019

GSTM2 (UniProt P28161)
inactive: nilotinib 0.124 | [1] -0.007 | dasatinib 0.027 | [2] 0.007 | [3] -0.005 | tipifarnib 0.064 | [5] -0.052 | [6] -0.019 | [7] 0.017 | entospletinib 0.044
active: vorinostat 0.323 | silmitasertib 0.378

IMPDH2 (UniProt H0Y4R1)
inactive: nilotinib 0.106 | [1] -0.012 | dasatinib 0.004 | [2] 0.014 | [3] -0.066 | quisinostat -0.153 | tipifarnib -0.09 | [4] 0.02 | [5] -0.01 | [7] -0.044 | [8] 0.05 | entospletinib -0.042

GTPBP6 (UniProt O43824)
inactive: dasatinib -0.025 | [3] 0.136 | [7] 0.069 | entospletinib 0.255

IRS2 (UniProt Q9Y4H2)
inactive: nilotinib -0.05 | [1] -0.044 | dasatinib -0.018 | [2] -0.071 | [3] -0.074 | quisinostat -0.15 | tipifarnib -0.071 | [4] 0.142 | [5] 0.062 | [6] 0.112 | vorinostat -0.034 | silmitasertib -0.065 | [8] 0.14

HSPA8 (UniProt E9PN89)
inactive: nilotinib 0.013 | [1] -0.008 | dasatinib -0.209 | [2] -0.055 | [3] -0.032 | quisinostat -0.415 | tipifarnib 0.006 | [4] 0 | [5] 0.084 | [6] -0.089 | vorinostat -0.01 | silmitasertib 0.016 | [8] -0.017 | entospletinib -0.024

IPP (UniProt Q9Y573)
inactive: dasatinib -0.244 | [3] 0.03 | [5] -0.097 | [6] 0.093 | [7] 0.04 | silmitasertib 0.205 | entospletinib 0.074
active: vorinostat -0.633

ITGB1BP2 (UniProt Q9UKP3)
inactive: dasatinib -0.104 | [3] 0.249 | [7] 0.053 | entospletinib 0.107

HDAC3 (UniProt E7ESJ6)
inactive: [5] 0.058

KDM5C (UniProt P41229)
inactive: nilotinib -0.021 | [1] -0.005 | dasatinib -0.032 | [2] 0.022 | [3] 0.033 | quisinostat -0.084 | tipifarnib 0.037 | [4] 0.032 | [5] -0.037 | [6] -0.032 | [7] 0.039 | silmitasertib 0.015 | [8] 0 | entospletinib 0.003
active: vorinostat -0.282

ISL2 (UniProt Q96A47)
inactive: dasatinib 0.015 | [3] 0.053 | quisinostat 0.055 | [4] -0.092 | [6] 0.014 | vorinostat -0.026 | silmitasertib 0.04 | [8] 0.179

ITPR2 (UniProt Q14571)
inactive: nilotinib -0.008 | [1] -0.081 | dasatinib 0.019 | [2] 0.048 | [3] -0.078 | tipifarnib 0.003 | [5] 0.277 | [6] -0.12 | silmitasertib 0.024
active: vorinostat -0.965

HNRNPUL1 (UniProt M0R247)
inactive: [6] -0.063 | vorinostat 0.197 | silmitasertib -0.037

H3-3A (UniProt P84243)
inactive: quisinostat 0.014 | [4] 0.032 | [5] 0 | [6] -0.093 | [7] 0.021 | vorinostat -0.077 | silmitasertib 0 | [8] 0.026 | entospletinib -0.035

HDAC2 (UniProt Q92769)
inactive: nilotinib -0.022 | [1] 0.014 | dasatinib -0.024 | [2] -0.013 | [3] 0.044 | tipifarnib -0.011 | [4] 0.018 | [5] 0.001 | [6] -0.031 | [7] 0.001 | silmitasertib -0.002 | [8] 0.057 | entospletinib -0.005
active: quisinostat 0.635

HTT (UniProt P42858)
UniProt P42858, sequence (P42858 whole entry, looked up): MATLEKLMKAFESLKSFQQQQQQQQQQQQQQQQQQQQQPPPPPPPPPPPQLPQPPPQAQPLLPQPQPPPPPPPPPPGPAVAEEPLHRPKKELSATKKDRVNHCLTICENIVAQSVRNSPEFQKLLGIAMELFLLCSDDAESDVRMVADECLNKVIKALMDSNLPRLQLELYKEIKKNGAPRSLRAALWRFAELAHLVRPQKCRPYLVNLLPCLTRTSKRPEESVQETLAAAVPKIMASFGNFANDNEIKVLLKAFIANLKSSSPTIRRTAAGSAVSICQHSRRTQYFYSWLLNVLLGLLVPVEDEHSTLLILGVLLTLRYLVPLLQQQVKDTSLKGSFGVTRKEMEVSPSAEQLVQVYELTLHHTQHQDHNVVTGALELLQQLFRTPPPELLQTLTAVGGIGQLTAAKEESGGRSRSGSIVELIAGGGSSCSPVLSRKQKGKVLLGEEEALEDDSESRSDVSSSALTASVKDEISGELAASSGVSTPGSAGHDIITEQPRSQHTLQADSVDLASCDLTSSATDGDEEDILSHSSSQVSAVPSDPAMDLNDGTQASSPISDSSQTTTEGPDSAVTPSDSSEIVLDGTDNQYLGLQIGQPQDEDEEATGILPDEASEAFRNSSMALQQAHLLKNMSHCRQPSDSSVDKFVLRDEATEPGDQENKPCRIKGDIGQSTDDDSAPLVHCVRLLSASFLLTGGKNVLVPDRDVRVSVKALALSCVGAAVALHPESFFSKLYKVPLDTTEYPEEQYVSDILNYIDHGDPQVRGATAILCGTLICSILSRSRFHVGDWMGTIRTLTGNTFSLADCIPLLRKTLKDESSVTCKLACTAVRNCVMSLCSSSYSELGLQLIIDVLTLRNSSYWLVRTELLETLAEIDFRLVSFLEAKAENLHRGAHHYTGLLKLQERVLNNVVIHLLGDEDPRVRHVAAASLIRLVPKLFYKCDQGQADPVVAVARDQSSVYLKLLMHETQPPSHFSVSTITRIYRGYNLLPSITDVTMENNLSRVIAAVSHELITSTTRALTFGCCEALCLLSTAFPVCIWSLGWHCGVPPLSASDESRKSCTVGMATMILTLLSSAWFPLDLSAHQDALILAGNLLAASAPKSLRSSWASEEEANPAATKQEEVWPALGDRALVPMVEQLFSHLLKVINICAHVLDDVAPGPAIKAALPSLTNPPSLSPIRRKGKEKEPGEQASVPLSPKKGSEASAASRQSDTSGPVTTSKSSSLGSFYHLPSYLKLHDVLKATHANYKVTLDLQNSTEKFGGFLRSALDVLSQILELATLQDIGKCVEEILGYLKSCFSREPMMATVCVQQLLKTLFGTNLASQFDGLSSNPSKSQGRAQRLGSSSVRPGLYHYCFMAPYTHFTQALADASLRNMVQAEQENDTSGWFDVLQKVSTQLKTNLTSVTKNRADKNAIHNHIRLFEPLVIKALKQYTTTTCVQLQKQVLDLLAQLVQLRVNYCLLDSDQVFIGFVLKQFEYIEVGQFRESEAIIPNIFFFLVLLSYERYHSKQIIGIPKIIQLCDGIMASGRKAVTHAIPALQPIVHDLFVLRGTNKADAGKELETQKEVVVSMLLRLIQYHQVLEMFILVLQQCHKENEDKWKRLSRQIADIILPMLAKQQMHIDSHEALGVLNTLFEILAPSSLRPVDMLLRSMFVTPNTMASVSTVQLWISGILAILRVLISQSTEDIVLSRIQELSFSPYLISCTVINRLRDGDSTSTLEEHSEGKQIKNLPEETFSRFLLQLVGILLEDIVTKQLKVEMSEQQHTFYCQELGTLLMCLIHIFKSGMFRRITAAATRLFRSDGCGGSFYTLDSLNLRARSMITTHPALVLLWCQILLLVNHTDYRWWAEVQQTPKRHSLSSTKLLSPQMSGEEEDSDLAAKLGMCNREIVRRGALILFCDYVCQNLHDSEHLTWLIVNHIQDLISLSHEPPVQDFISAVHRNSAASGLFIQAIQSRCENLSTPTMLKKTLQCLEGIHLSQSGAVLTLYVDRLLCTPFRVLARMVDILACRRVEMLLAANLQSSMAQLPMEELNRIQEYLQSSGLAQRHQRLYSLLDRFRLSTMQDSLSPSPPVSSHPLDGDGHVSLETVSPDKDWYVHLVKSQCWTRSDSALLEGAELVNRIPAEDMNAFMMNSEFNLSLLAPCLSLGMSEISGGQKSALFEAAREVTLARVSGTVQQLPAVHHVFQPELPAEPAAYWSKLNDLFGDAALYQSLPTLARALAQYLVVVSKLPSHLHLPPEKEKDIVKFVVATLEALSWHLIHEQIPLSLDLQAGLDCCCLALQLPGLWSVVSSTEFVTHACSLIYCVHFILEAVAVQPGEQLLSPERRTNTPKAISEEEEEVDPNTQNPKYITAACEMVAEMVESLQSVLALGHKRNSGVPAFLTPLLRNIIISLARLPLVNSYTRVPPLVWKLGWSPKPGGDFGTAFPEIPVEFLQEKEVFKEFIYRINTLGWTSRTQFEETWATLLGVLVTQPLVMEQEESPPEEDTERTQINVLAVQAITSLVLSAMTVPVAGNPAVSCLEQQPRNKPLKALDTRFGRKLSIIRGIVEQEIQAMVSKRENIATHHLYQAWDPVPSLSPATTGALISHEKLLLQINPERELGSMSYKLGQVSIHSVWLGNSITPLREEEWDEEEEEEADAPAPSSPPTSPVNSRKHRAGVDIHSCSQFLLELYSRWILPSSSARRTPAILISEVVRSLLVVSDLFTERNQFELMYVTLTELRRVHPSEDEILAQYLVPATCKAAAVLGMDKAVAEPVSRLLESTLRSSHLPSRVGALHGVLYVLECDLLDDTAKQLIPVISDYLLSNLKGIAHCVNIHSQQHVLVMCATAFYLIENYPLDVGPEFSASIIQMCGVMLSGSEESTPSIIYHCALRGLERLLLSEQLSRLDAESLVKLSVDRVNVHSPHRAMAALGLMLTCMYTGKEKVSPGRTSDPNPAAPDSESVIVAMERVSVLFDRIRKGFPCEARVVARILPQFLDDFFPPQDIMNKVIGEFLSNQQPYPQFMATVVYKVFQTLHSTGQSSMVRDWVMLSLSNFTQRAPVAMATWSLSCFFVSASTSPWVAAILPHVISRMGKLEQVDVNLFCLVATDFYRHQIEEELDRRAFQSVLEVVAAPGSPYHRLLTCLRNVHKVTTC
active: vorinostat -0.331
inactive: nilotinib -0.106 | [1] 0.003 | dasatinib 0.001 | [2] 0.072 | [3] 0.072 | quisinostat -0.081 | tipifarnib -0.072 | [4] 0.041 | [6] 0.005 | [7] -0.029 | silmitasertib 0.04 | [8] 0 | entospletinib -0.042

HSPBAP1 (UniProt Q96EW2)
UniProt Q96EW2, sequence (Q96EW2 whole entry, looked up): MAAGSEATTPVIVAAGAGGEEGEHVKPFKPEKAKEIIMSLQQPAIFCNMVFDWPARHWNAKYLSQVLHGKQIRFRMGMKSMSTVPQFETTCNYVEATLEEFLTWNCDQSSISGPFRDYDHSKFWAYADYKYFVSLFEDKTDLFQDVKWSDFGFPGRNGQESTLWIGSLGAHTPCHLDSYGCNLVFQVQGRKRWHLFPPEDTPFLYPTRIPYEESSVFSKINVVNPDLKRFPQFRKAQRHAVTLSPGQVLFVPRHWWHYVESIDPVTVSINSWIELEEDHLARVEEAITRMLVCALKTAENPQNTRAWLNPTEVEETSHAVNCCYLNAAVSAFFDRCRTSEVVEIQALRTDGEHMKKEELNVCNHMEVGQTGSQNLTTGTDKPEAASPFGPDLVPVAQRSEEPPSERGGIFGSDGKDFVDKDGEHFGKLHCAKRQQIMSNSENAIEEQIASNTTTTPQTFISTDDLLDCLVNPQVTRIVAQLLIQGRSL
inactive: nilotinib 0.1 | [1] 0.039 | dasatinib 0.011 | [2] 0.14 | [3] 0.213 | quisinostat -0.07 | tipifarnib 0.056 | [4] 0.024 | [5] -0.056 | [6] 0.032 | vorinostat -0.07 | silmitasertib 0.044 | [8] -0.014 | entospletinib -0.125

HECW2 (UniProt Q9P2P5)
inactive: nilotinib -0.147 | [1] 0.021 | dasatinib -0.031 | [2] -0.092 | [3] -0.103 | tipifarnib -0.041 | [4] -0.035 | [6] 0.126 | [7] -0.018 | vorinostat -0.058 | silmitasertib 0.011 | [8] -0.004 | entospletinib -0.09
active: quisinostat -0.513

IGF2BP2 isoform 6 (UniProt Q9Y6M1)
inactive: [5] 0.079

HNRNPM (UniProt M0QZM1)
inactive: dasatinib -0.022 | [3] -0.163 | quisinostat 0 | [4] -0.012 | [7] 0.125 | [8] 0.038 | entospletinib 0

HNRNPM (UniProt M0R019)
inactive: [7] -0.198

HNRNPD (UniProt D6RF44)
inactive: nilotinib -0.03 | [1] 0.11 | [2] 0.103 | quisinostat -0.061 | tipifarnib 0.12 | [4] -0.353 | [8] -0.04

GPLD1 (UniProt P80108)
inactive: dasatinib -0.255 | [3] 0 | quisinostat 0.108 | [4] 0.153 | [8] 0.366

KIAA0930 isoform 2 (UniProt Q6ICG6)
inactive: nilotinib -0.041 | [1] 0.05 | dasatinib 0.202 | [2] -0.109 | [3] -0.021 | quisinostat 0.03 | tipifarnib -0.037 | [4] -0.026 | [5] -0.047 | [7] 0.046 | [8] -0.057 | entospletinib 0.062

GYPA (UniProt P02724)
UniProt P02724, sequence (P02724 whole entry, looked up): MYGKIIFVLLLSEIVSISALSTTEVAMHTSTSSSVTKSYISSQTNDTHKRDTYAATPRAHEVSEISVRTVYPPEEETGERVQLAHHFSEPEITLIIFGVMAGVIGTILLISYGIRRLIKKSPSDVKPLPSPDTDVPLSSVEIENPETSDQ
inactive: dasatinib 0.097 | [3] 0.045 | quisinostat -0.062 | [4] 0.026 | [5] -0.047 | [6] -0.024 | [7] -0.028 | vorinostat 0.152 | silmitasertib -0.097 | [8] -0.04 | entospletinib 0.019

GNB4 (UniProt Q9HAV0)
UniProt Q9HAV0, sequence (Q9HAV0 whole entry, looked up): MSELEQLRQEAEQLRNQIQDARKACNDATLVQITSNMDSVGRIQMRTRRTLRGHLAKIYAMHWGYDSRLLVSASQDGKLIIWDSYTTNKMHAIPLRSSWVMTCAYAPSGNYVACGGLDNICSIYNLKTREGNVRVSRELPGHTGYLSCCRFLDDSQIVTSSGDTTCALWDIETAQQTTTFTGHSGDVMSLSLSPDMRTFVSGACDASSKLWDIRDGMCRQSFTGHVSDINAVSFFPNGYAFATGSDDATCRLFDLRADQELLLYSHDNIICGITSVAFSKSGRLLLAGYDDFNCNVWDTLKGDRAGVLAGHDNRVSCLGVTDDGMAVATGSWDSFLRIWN
inactive: nilotinib -0.083 | [1] 0.055 | dasatinib 0.048 | [2] 0.127 | [3] -0.097 | quisinostat 0.042 | tipifarnib 0.048 | [4] -0.172 | [5] 0.028 | [6] 0.007 | vorinostat 0.006 | silmitasertib 0.017 | [8] -0.059 | entospletinib 0.029

JAK3 (UniProt P52333)
inactive: quisinostat 0.131 | [4] 0.008 | [5] -0.056 | [7] -0.319 | [8] -0.002

HOMER3 (UniProt Q9NSC5)
inactive: quisinostat -0.147 | [4] 0.019 | [5] -0.023 | [8] -0.022

KDM5B isoform 2 (UniProt Q9UGL1)
inactive: dasatinib 0.021 | [3] -0.049 | quisinostat -0.117 | [4] -0.085 | [5] 0.034 | [6] -0.049 | [7] 0.11 | vorinostat 0.085 | silmitasertib -0.018 | [8] 0.116 | entospletinib -0.037

IGFBP4 (UniProt P22692)
inactive: nilotinib 0.005 | [1] -0.01 | dasatinib 0.085 | [2] -0.053 | [3] -0.022 | quisinostat -0.049 | tipifarnib 0.119 | [4] -0.021 | [5] 0.293 | [6] -0.026 | vorinostat 0.049 | silmitasertib -0.026 | [8] 0.023
